Source: PubChem BioAssay (National Center for Advancing Translational Sciences (NCATS))
Sampled rows, rich in hits. Any-hit rate of the full collection: about 21%.
Shiga toxin inh: Shiga toxin inhibition | inhibition, % at 38.7 µM | 290,000 compounds, 9.2% hits | Vero cells, Shiga toxin protein synthesis inhibition reporter; in the data active = inhibition mostly above about 28%, no sharp cut-off; inactive = mostly below about 43%; note: 0% is about no effect
Pf growth 48h: P. falciparum growth inhibition at 48 hours (one generation); AID 504832; 310,000 compounds, 5.9% hits; P. falciparum luciferase growth in erythrocytes, 48 h; Potency, µM (titrated, usually from 28.7 µM), for inactives: at the top dose activity change, negative = inhibition, most hits filed as inhibitors; note: potency is the fitted concentration of half-maximal effect; % is set by controls: 0 for no effect and ±100 for the full control effect
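Luciferase-expressing P. falciparum in infected erythrocytes (2% hematocrit, 0.1% parasitemia final) in RPMI 1640/0.5% Albumax were exposed to compound for 48 hours at 37 C, 5% CO2; growth read as luminescence.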
CHX counter: counter-screen for Shiga toxin inhibitors: cycloheximide protein synthesis inhibition | cell reporter, cycloheximide protein synthesis inhibition counterscreen | max response, % | 300,000 compounds, 12% hits; in the data active = max response mostly above about 13%, no sharp cut-off; inactive = mostly below about 14%; note: read at 38.3 µM for the half of the compounds with a filed dose; 0% is about no effect
NS1 function inh: inhibitors of influenza NS1 protein function; Potency, µM (doses to about 46.1 µM), for inactives: top-dose activity, positive = more growth; 270,000 compounds, 0.4% hits; AID 2326; calls by dose curve; note: potency is the fitted concentration of half-maximal effect; actives are rising curves; nearly all actives have a fitted effect of over 50% in size
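In this qHTS, NS1 from influenza A is expressed in budding yeast, where it slows growth. Cells are switched from glucose to 2% galactose medium (pH 6.0, -URA), treated with compound, and growth recovery is read at OD600.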
Pf growth 96h: inhibits malaria parasite growth, 96 h | P. falciparum luciferase reporter growth, 96 h | Potency, µM (highest dose often 28.7 µM), inactives show at the highest dose activity change, negative = inhibition, hits mostly inhibitors | 320,000 compounds, 6.9% hits | AID 504834; note: potency is the fitted concentration of half-maximal effect; % is set by controls: 0 for no effect and ±100 for the full control effect
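Readout is luminescence from an integrated firefly luciferase in P. falciparum. Red cells, 2% hematocrit and 0.05% parasitemia final, were cultured with compound through two parasite generations (96 hours) at 37 C, 5% CO2.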
Starred values were filed as active, the others as inactive; ? = inconclusive; . = no result shown; + = active, no number; [ ] = another dose, or the depositor's remark. Unless noted, calls come from the whole dose curve; as a rule, active = well fitted inhibition curve with a large enough effect; inconclusive = small, poorly fitted or top-dose-only effect, or another doubt; inactive = no such curve, though single readings can be large or run the other way.

SMILES | Shiga toxin inh | Pf growth 48h | CHX counter | NS1 function inh | Pf growth 96h
N=C1C(c2nc(-c3ccc(Cl)cc3)cs2)=C(O)CN1NC(=O)c1ccc(O)cc1 | 24.6 | -29.4% | 23.4* | -3.5% | -19.1%
CC(C)C(=O)N1CCC(n2nccc2NC(=O)CCc2ccccc2)CC1 | -2.8 | -6.4% | -3.0 | -7.0% | ?
O=C(OCC(=O)N1CCc2ccccc21)c1c2c(nc3ccccc13)CCCCC2 | + | 4.65µM* | 19.9* | -19.0% | -88.2%
COc1ccc2c(c1)c(=O)cc(-c1ccccc1)n2C | 49.4* | 31.9% | 21.9* | 3.3% | -2.7%
Cc1ccc(NC(=O)CSCC(=O)NC2(C)CCS(=O)(=O)C2)cc1 (stereo not drawn) | . | -19.0% | . | . | -7.1%
COc1ccc(N=c2sc3ccccc3n2C)cc1 | 50.5 | 231.5% | 40.9* | 4.2% | .
Cc1ccc2nc(-c3cccc(-c4cccc(Cl)c4)c3)c(NCc3ccccc3)n2c1 | . | 7.38µM* | . | . | 10.4µM*
Cc1noc(C)c1S(=O)(=O)N(CC(=O)N1CCCCCC1)c1ccc(C(C)C)cc1 | 11.6 | . | 7.2 | -88.1% | 41.8%
Cc1ccc(SCC(=O)Nc2ccccc2N2CCOCC2)cc1 | 4.0 | -11.8% | 4.3 | -38.6% | ?
O=C(CNc1ccc(Br)cc1)c1ccccc1 | 20.6 | ? | 18.4* | -20.6% | 8.6%
CC1CCN(CCCC(=O)c2ccc(F)cc2)CC1 | -1.6 | -18.4% | -1.5 | . | ?
CC(NC(=O)c1ccc(S(C)(=O)=O)cc1)c1cccc2ccccc12 (stereo not drawn) | -2.8 | ? | 1.2 | -8.6% | 20.5%
CCOc1ccc(CNc2ccc(N3CCN(Cc4ccccc4)CC3)cc2)cc1 | -10.7 | 3.0% | 1.1 | -4.3% | 9.28µM*
Cc1ccc(C)c(SCC(=O)NCc2ccco2)c1 | 9.5 | ? | 1.2 | -13.9% | ?
C=CCNc1cc(N2CCCC2)ccc1[N+](=O)[O-] | -1.9 | 16.2% | 4.8 | 3.2% | 53.4%[5.75 µM]
Cn1nc(C(C)(C)C)cc1C(=O)NNC(=O)c1ccc(C(F)(F)F)cc1 | 25.6 | 4.5% | 1.2 | 0.0% | -4.9%
N#Cc1ccc(OCc2nnc(SCC(=O)N3CCCc4ccccc43)n2-c2ccccc2)cc1 | -11.8 | 14.7µM* | 0.4 | 0.1% | 3.29µM*
O=C(NCc1ccccn1)c1ccc(CNS(=O)(=O)c2cccc(Cl)c2)cc1 | -15.9 | 5.7% | -2.0 | -0.9% | -7.8%
COc1ccc(N=CC2=C(O)CC(C)(C)CC2=O)cc1 | 64.8* | . | 36.3* | -14.8% | 1.4%
COCc1cccc(NC(=O)CCc2ccccc2)c1 | 49.2* | 50.1% | 18.3* | -9.0% | -13.5%
Cc1ccc(N=Cc2ccc(N(C)C)cc2)cc1 | -11.5 | 60.3% | 7.4 | -80.9% | 15.2%
COc1ccc(/C=C/C(=O)c2ccoc2)cc1 | 89.5* | 18.1% | 42.1* | -48.2% | 41.6%
Cc1ccc(C(=O)c2coc3ccc(O)cc23)cc1 | 40.9* | 297.9% | 33.9* | -31.1% | 462.5%
CCCN1CCC(=O)N(C(CSc2ccc(OC)cc2)CC(C)C)CC1 (stereo not drawn) | 52.9* | . | 43.0* | . | .
CC(=O)NS(=O)(=O)c1ccc(NC(=O)c2ccc3c(c2)C(=O)N(CCC(C)C)C3=O)cc1 | 14.5 | -4.2% | -3.2 | 16.6% | -14.1%
SMILES | Shiga toxin inh | Pf growth 48h | CHX counter | NS1 function inh | Pf growth 96h
CCCCNC(=O)C(c1ccc(OCC(=O)OC)c(C(=O)OC)c1)N(CCc1ccccc1)C(=O)CCCCCN1C(=O)NC(c2ccc(-c3ccccc3)cc2)C(C(=O)OCc2ccccc2)=C1C (stereo not drawn) | -3.2 | 1.85µM* | -0.6 | ? | 2.08µM*
Cc1nc(-c2ccc(NC(=O)C3CC3)cc2)cs1 | 80.6* | 94.7% | 22.7* | -30.3% | 90.5%
Cc1ccc(CN(Cc2cc3cc(C)ccc3[nH]c2=O)C(=O)N2CCOCC2)cc1 | 2.9 | 6.57µM* | -0.6 | -8.4% | ?
Cc1ccccc1C(=O)c1cccn1CC(=O)NCc1ccccc1Cl | 49.6* | 17.2% | 21.6* | -5.6% | ?
CS(=O)(=O)c1cccc(C(=O)Nc2ccc3c(c2)OCCCO3)c1 | 58.6* | 118.5% | 34.8* | 4.5% | 93.6%
C=CCCCCCCCCCBr | 6.1 | . | -6.0 | . | .
